Data from the supplement of paper PMC10811239.

Legend:
[1] = tested on: LEGO organoid PTCC (PTEN-/-; TP53-/-; CDKN2A-/-; CDKN2B-/-); assay: bioluminescence (viable cell) signal fold change after vs before treatment, normalised to DMSO (ratio); higher = more tumour cell growth / less inhibition; conditions: 10 µM; treatment time 6 days
Experimental: (§1)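 Luc2-labelled iPSC-derived glioblastoma-like organoids (LEGOs, genotypes PT = PTEN-/-;TP53-/-, PTCC = plus CDKN2A/B-/-, PTN = plus NF1-/-) were treated with 10 uM drug for 6 days (applied every other day) at 37 C. Bioluminescence imaging was done before treatment and 2 days after the last dose. BLI signals were normalised to the DMSO control on the same day and then to the pre-treatment signal (N=3).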

[2] = tested on: LEGO organoid PTN (PTEN-/-; TP53-/-; NF1-/-); assay: as above; conditions: 10 µM; treatment time 6 days
Experimental: as §1

Compound	bioluminescence [1]	bioluminescence [2]
COc1cccc2c1C(=O)c1c(O)c3c(c(O)c1C2=O)C[C@@](O)(C(=O)CO)C[C@@H]3O[C@H]1C[C@H](N)[C@@H](O)[C@H](C)O1.Cl [Epirubicin hydrochloride]	0	0.00894
CCc1c(C)[nH]c2c1C(=O)C(CN1CCOCC1)CC2.Cl (stereo unspecified) [Molindone hydrochloride]	1.39	1.2
CCCCS(=O)(=O)N[C@@H](Cc1ccc(OCCCCC2CCNCC2)cc1)C(=O)O [Tirofiban]	1.21	0.848
Cc1ccccc1C(OCCN(C)C)c1ccccc1.O=C(O)CC(O)(CC(=O)O)C(=O)O (stereo unspecified) [Orphenadrine Citrate]	2.65	0.98
COc1cc(C(=O)NCc2ccc(OCCN(C)C)cc2)cc(OC)c1OC.Cl [Trimethobenzamide hydrochloride]	0.906	0.646
O=c1[nH]c(=O)n(C2CCCO2)cc1F (stereo unspecified) [Tegafur]	1.14	0.727
CS(=O)(=O)CCNCc1ccc(-c2ccc3ncnc(Nc4ccc(OCc5cccc(F)c5)c(Cl)c4)c3c2)o1 [Lapatinib]	0.878	1.93
CS(=O)(=O)c1ccc(C2=C(c3ccccc3)C(=O)OC2)cc1 [Rofecoxib]	0.638	2.18
CN(C)C(=N)NC(=N)N.Cl [Metformin hydrochloride]	1.27	1.35
C=CC(=O)Nc1cc(Nc2nccc(-c3cn(C)c4ccccc34)n2)c(OC)cc1N(C)CCN(C)C [Osimertinib]	0.0861	0.0227
CCCCN1CCCCC1C(=O)Nc1c(C)cccc1C.Cl (stereo unspecified) [Bupivacaine hydrochloride]	1.22	0.809
CNCCCN1c2ccccc2CCc2ccccc21.Cl [Desipramine hydrochloride]	0.744	1.22
CCc1cccc2c3c([nH]c12)C(CC)(CC(=O)O)OCC3 (stereo unspecified) [Etodolac]	0.917	1.19
CC(C)NCC(O)COc1cccc2ccccc12.Cl (stereo unspecified) [Propranolol hydrochloride]	0.672	1.25
CCC1(C)CC(=O)NC1=O (stereo unspecified) [Ethosuximide]	0.668	0.778
CN(C)CCOC(C)(c1ccccc1)c1ccccn1.O=C(O)CCC(=O)O (stereo unspecified) [Doxylamine succinate]	1.17	0.999
COC(=O)N[C@H](C(=O)N[C@@H](Cc1ccccc1)[C@@H](O)CN(Cc1ccc(-c2ccccn2)cc1)NC(=O)[C@@H](NC(=O)OC)C(C)(C)C)C(C)(C)C.O=S(=O)(O)O [Atazanavir sulfate]	0.573	6.56
CN(C)CCCN1c2ccccc2CCc2ccccc21.Cl [Imipramine hydrochloride]	0.82	0.961
CC(=O)N[C@@H](CS)C(=O)O [Acetylcysteine]	1.21	3.17
CO[C@@H]1[C@H](N(C)C(=O)c2ccccc2)C[C@H]2O[C@]1(C)n1c3ccccc3c3c4c(c5c6ccccc6n2c5c31)C(=O)NC4 [Midostaurin]	1.65	0.647
C#CCN[C@@H]1CCc2ccccc21.CS(=O)(=O)O [Rasagiline Mesylate]	2.02	1.25

Compound	bioluminescence [1]	bioluminescence [2]
Nc1nnc(-c2cccc(Cl)c2Cl)c(N)n1 [Lamotrigine]	2.24	0.446
COc1c(N2CCNC(C)C2)c(F)cc2c(=O)c(C(=O)O)cn(C3CC3)c12 (stereo unspecified) [Gatifloxacin]	0.933	4.79
O=C(O)Cc1ccccc1Nc1c(Cl)cccc1Cl [Diclofenac]	1.13	1.13
CN1[C@@H]2CC[C@H]1C[C@@H](OC(c1ccccc1)c1ccccc1)C2.CS(=O)(=O)O [Benztropine mesylate]	0.793	0.419
Cl.O=C1CN2Cc3c(ccc(Cl)c3Cl)NC2=N1 [Anagrelide hydrochloride]	0.834	1
Cc1c(C)c2c(c(C)c1O)CC[C@@](C)(CCC[C@H](C)CCC[C@H](C)CCCC(C)C)O2 [α-Vitamin E]	1.41	2.48
CC(=O)c1c(C)c2cnc(Nc3ccc(N4CCNCC4)cn3)nc2n(C2CCCC2)c1=O.O=S(=O)(O)CCO [Palbociclib Isethionate]	2.84	1.14
O=C(c1cc(Cc2n[nH]c(=O)c3ccccc23)ccc1F)N1CCN(C(=O)C2CC2)CC1 [Olaparib]	1.32	0.865
O=C(O)c1cccnc1 [Niacin]	2.03	1.59
COc1ccc([C@@H]2CC(=O)c3c(O)cc(O[C@@H]4O[C@H](CO[C@@H]5O[C@@H](C)[C@H](O)[C@@H](O)[C@H]5O)[C@@H](O)[C@H](O)[C@H]4O)cc3O2)cc1O [Hesperidin]	0.805	1.75
Cl.O[C@@H](c1cc(C(F)(F)F)nc2c(C(F)(F)F)cccc12)[C@H]1CCCCN1 [Mefloquine hydrochloride]	0.922	0.359
Cc1cc(C)nc(NS(=O)(=O)c2ccc(N)cc2)n1 [Sulfamethazine]	0.645	1.03
C#CCN[C@@H]1CCc2ccccc21 [Rasagiline]	1.19	0.976
CC[C@@]1(O)C(=O)OCc2c1cc1n(c2=O)Cc2cc3c(CN(C)C)c(O)ccc3nc2-1.Cl [Topotecan hydrochloride]	0.236	0.171
CNS(=O)(=O)CCc1ccc2[nH]cc(C3CCN(C)CC3)c2c1.Cl [Naratriptan hydrochloride]	0.859	1.2
CCC1=CC2CN(C1)Cc1c([nH]c3ccccc13)[C@](C(=O)OC)(c1cc3c(cc1OC)N(C)[C@H]1[C@@](O)(C(=O)OC)[C@H](OC(C)=O)[C@]4(CC)C=CCN5CC[C@]31[C@@H]54)C2.O=C(O)[C@H](O)[C@@H](O)C(=O)O.O=C(O)[C@H](O)[C@@H](O)C(=O)O (stereo partly specified) [Vinorelbine ditartrate]	0.445	1.54
NCCS(=O)(=O)O [Taurine]	0.71	0.673
Cc1nc2n(c(=O)c1CCN1CCC(c3noc4cc(F)ccc34)CC1)CCCC2 [Risperidal]	1.93	1.31
N[C@@H]1CONC1=O [D-Cycloserine]	1.11	1.69
CCOc1nc2cccc(C(=O)O)c2n1Cc1ccc(-c2ccccc2-c2nn[nH]n2)cc1 [Candesartan]	1.68	2.99
Nc1nc(NC2CC2)c2ncn([C@H]3C=C[C@@H](CO)C3)c2n1 [Abacavir]	1.46	3.33

Compound	bioluminescence [1]	bioluminescence [2]
CCCC(CCC)C(=O)O.CCCC(CCC)C(=O)[O-].[Na+] [Divalproex Sodium]	0.404	0.401
CC/C(=C(\c1ccccc1)c1ccc(OCCN(C)C)cc1)c1ccccc1 [Tamoxifen]	0.468	0.103
CCc1cc(/C(C)=N/OCc2ccc(C3CCCCC3)c(C(F)(F)F)c2)ccc1CN1CC(C(=O)O)C1 [Siponimod]	2.91	0.811
C[C@]12C=CC(=O)C=C1CC[C@@H]1[C@@H]2C(=O)C[C@@]2(C)[C@H]1CC[C@]2(O)C(=O)CO [Prednisone]	0.989	1.29
CCN(CC)C(=O)[C@@]1(c2ccccc2)C[C@H]1CN.Cl [Milnacipran ((1S-cis) hydrochloride)]	2.09	0.808
CN(C)CCc1c[nH]c2ccc(C[C@H]3COC(=O)N3)cc12 [Zolmitriptan]	1.52	1.34
CCOc1nc2cccc(C(=O)OC(C)OC(=O)OC3CCCCC3)c2n1Cc1ccc(-c2ccccc2-c2nn[nH]n2)cc1 (stereo unspecified) [Candesartan Cilexetil]	1.17	1.04
CC(=O)OCC(=O)[C@@]1(O)[C@H](C)C[C@H]2[C@@H]3CCC4=CC(=O)C=C[C@]4(C)[C@@]3(F)[C@@H](O)C[C@@]21C [Dexamethason acetate]	0.467	1.53
C#Cc1cccc(Nc2ncnc3cc(OCCOC)c(OCCOC)cc23)c1.Cl [Erlotinib hydrochloride]	1.66	2.02
Cl.N=C1CCCN1Cc1[nH]c(=O)[nH]c(=O)c1Cl [Tipiracil hydrochloride]	1.21	0.848
CCCCOc1ccc(C(=O)CCN2CCCCC2)cc1.Cl [Dyclonine hydrochloride]	1.03	1.13
Cc1cnc(NC(=O)C2=C(O)c3ccccc3S(=O)(=O)N2C)s1 [Meloxicam]	1.15	3.3
CCCN[C@H]1CCc2nc(N)sc2C1.Cl.Cl.O [Pramipexole 2HCl Monohydrate]	0.567	0.629
CS(=O)(=O)c1cccc(C[C@H](NC(=O)c2c(Cl)cc3c(c2Cl)CCN(C(=O)c2ccc4ccoc4c2)C3)C(=O)O)c1 [Lifitegrast]	1.08	0.439
CC(C)NCC(O)COc1ccc(CC(N)=O)cc1 (stereo unspecified) [Atenolol]	0.484	0.649
Cc1ncc([N+](=O)[O-])n1CCO [Metronidazole]	0.966	1.56
NC(=O)c1cnccn1 [Pyrazinamide]	1.24	1.72
CC/C(=C(\c1ccccc1)c1ccc(OCCN(C)C)cc1)c1ccccc1.O=C(O)CC(O)(CC(=O)O)C(=O)O [Tamoxifen Z-isomer citrate]	1.41	6.34
OCCN1CCN(CCCN2c3ccccc3Sc3ccc(Cl)cc32)CC1 [Perphenazine]	0.615	1.74
Cc1nc2c([nH]1)CCN(C(=O)c1ccc(NC(=O)c3ccccc3-c3ccccc3)cc1)c1ccccc1-2.Cl [Conivaptan hydrochloride]	3.25	0.375
C/C(O)=C(\C#N)C(=O)Nc1ccc(C(F)(F)F)cc1 [Teriflunomide]	0.469	2.32
